What all share (test): Primary qHTS to identify gynecologic anti-cancer compounds using libraries of approved drugs and bioactive compounds (AID 1345084); further: nearly all actives have a fitted effect of over 55% in size
Assay [1] concerns C33A. Particulars: Gynecologic cancer cell panel viability, ATPlite luminescence, 48 h; series mostly up to 57.5 µM. In outline:
(§1)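 ATP-based viability (ATPlite), 1,000 cells/well, 16 h pre-incubation, 48 h compound at 37 C, 5% CO2, 15 min RT before read.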

Assay [2] has as its system CAOV3. The following applies: Gynecologic cancer cell panel viability, ATPlite luminescence, 48 h; series mostly up to 57.5 µM. A digest of the protocol:
as §1

Assay [3] has as its system CASKI. Particulars: Gynecologic cancer cell panel viability, ATPlite luminescence, 48 h; series mostly up to 57.5 µM. A digest of the protocol: as §1
The subject of assay [4] is Es-2. The following applies: Gynecologic cancer cell panel viability, ATPlite luminescence, 48 h; series mostly up to 57.5 µM. In outline: as §1
Assay [5] concerns HeLa. Particulars: Gynecologic cancer cell panel viability, ATPlite luminescence, 48 h; series mostly up to 57.5 µM. A digest of the protocol:
as §1

Assay [6] relates to JEG-3. The following applies: Gynecologic cancer cell panel viability, ATPlite luminescence, 48 h; series mostly up to 57.5 µM. A digest of the protocol: as §1
Assay [7] deals with OV90. The following applies: Gynecologic cancer cell panel viability, ATPlite luminescence, 48 h; series mostly up to 57.5 µM. In outline:
as §1

For assay [8], the system named is PA-1. Particulars: Gynecologic cancer cell panel viability, ATPlite luminescence, 48 h; series mostly up to 57.5 µM. A digest of the protocol:
as §1

Assay [9] deals with SKOV3. Particulars: Gynecologic cancer cell panel viability, ATPlite luminescence, 48 h; series mostly up to 57.5 µM. A digest of the protocol: as §1
Assay [10] concerns Tov-21-G. Particulars: Gynecologic cancer cell panel viability, ATPlite luminescence, 48 h; series mostly up to 57.5 µM. In outline: as §1
The subject of assay [11] is Tov112D. The following applies: Gynecologic cancer cell panel viability, ATPlite luminescence, 48 h; series mostly up to 57.5 µM. A digest of the protocol: as §1
Assay [12] relates to Hek293T. The following applies: Gynecologic cancer cell panel viability, ATPlite luminescence, 48 h, control line for the selectivity index; series mostly up to 57.5 µM. In outline: as §1

Data on 15 molecules can be found in PubChem BioAssay (NCATS).

Results filed as inconclusive are left out. A number with no mark means an inactive call. The source made the active and inactive calls. The call rests on the fitted dose curve; in most records, active means well fitted cell-killing curve with a large enough effect; inconclusive means small, poorly fitted or top-dose-only effect, or effect the other way; inactive means flat fitted curve, though single readings scatter.
On the % scale 0 is the no-effect control and ±100 the full control effect; potency means the concentration at half of the fitted maximal effect.

Consider `O=c1cc(NCCCN[C@@H]2CCOc3c(Br)cc(Br)cc32)[nH]c2ccsc12`, for which the Potency entry in [1], in [2], in assay [3], in assay [4], in [5] and in [6] was “inactive” throughout. Besides, the Potency result in assay [7], in assay [8], in [9], in assay [10] and in [11] was “inactive” in each case.
As for `CCCc1ccc(OCC(=O)N(Cc2nc(-c3cccnc3)no2)C(C)C)cc1`, the Potency result in assay [1], in [2], in assay [3], in assay [4], in assay [5] and in [6] was “inactive” throughout. For the same molecule, the Potency entry in assay [7], in assay [8], in [9], in [10] and in assay [11] was “inactive” each time.
Take `COc1ccc2[nH]c(=O)c3c(c2c1)OC(C)(C)C=C3`: the Potency entry in [1], in assay [2], in assay [3], in assay [4], in assay [5] and in [6] was “inactive” throughout. The Potency result in assay [7], in assay [8], in assay [9], in assay [10] and in [11] was “inactive” throughout.
For the molecule `c1ccc(-c2ccc(CNc3nc(-c4ccccn4)nnc3-c3ccccc3)cc2)cc1`, the Potency in assay [1] was 12.6 µM (active); in [2], 8.91 µM (active); in assay [3], 11.2 µM (active); in assay [4] it was 17.8 µM (active); in assay [7], 7.08 µM (active); in assay [9], 12.6 µM (active). In addition, the Potency in assay [11] was 11.2 µM (active). Besides, the Potency entry in assay [6] is “inactive”.
As for `Cn1ncc(Cl)c1-c1cc(C(=O)N[C@H](CN)Cc2ccc(F)c(F)c2)oc1Cl`, the Potency was 2.24 µM (active) in assay [1]; 3.98 µM (active) in assay [3]; 14.1 µM (active) in assay [7]; 4.47 µM (active) in [9]; 708 nM (active) in assay [10]. The Potency result in assay [2], in [4], in assay [5] and in assay [6] was “inactive” throughout.
Turning to `Cc1cc(C(=O)Nc2cc(Nc3ccc4c(/C=C/c5ccccn5)n[nH]c4c3)ccc2F)n(C)n1`, the Potency result in assay [1], in assay [2], in assay [3], in assay [4], in assay [5] and in assay [6] was “inactive” throughout. Further, the Potency result in [7], in [10] and in assay [11] was “inactive” throughout.
On to `O=C(NCCO)c1cccc(-c2cc(Nc3ccc(OC(F)(F)F)cc3)ncn2)c1`, for which the Potency entry in assay [1], in assay [2], in assay [3], in assay [4], in assay [5] and in assay [6] was “inactive” each time. For the same molecule, the Potency result in assay [7], in [8], in assay [9], in [10] and in assay [11] was “inactive” in each case.
With `C[C@@H]1O[C@@H](O[C@H]2[C@@H](OC(=O)[C@]34CCC(C)(C)CC3C3=CCC5[C@@]6(C)C[C@H](O)[C@H](O[C@@H]7O[C@H](CO)[C@@H](O)[C@H](O)[C@H]7O[C@@H]7OC[C@@H](O)[C@H](O)[C@H]7O)[C@@](C)(C(=O)O)C6CC[C@@]5(C)[C@]3(C)CC4)OC[C@H](O)[C@@H]2O)[C@H](O)[C@H](O)[C@H]1O[C@@H]1OC[C@@H](O)[C@H](O)[C@H]1O` (stereo partly drawn), the activity change, negative = cytotoxicity in assay [1] was -27.4% [at 6.55 µM]; in assay [2], 2.23% [at 6.55 µM]; in assay [3] it was -11.2% [at 6.55 µM]; in assay [4] it was 4.6% [at 6.55 µM]; in assay [5], -12.9% [at 6.55 µM]; in assay [12], -3.38% [at 6.55 µM]. The activity change, negative = cytotoxicity is -26.7% [at 6.55 µM] in [8], -18.3% [at 6.55 µM] in [9], 0.0725% [at 6.55 µM] in assay [10] and -12.7% [at 6.55 µM] in assay [11].
For the molecule `Fc1ccc(N2CCCCC2)c(NC(=S)c2ccncc2)c1`, the Potency entry in assay [1], in [2], in assay [3], in [4], in [5] and in assay [6] was “inactive” each time. For the same molecule, the Potency result in [7], in assay [8], in [9], in assay [10] and in assay [11] was “inactive” each time.
Take `C=C1CC[C@@H](O)[C@]2(C)C[C@H]3OC(=O)C(=C)[C@H]3CC12` (stereo partly drawn): the Potency result in assay [1], in [2], in assay [3], in assay [4], in assay [5] and in [6] was “inactive” each time. Further, the Potency result in [7], in [8], in assay [9], in assay [10] and in assay [11] was “inactive” each time.
As to `COc1ccc([C@H]2OC[C@H]3O[C@@H](O[C@H]4[C@@H]2NC[C@@H]4O)[C@H](O)[C@H]3O)cc1`, the Potency in assay [1] is 7.08 µM (active); in assay [2] it was 2.82 µM (active); in [3] it was 5.01 µM (active); in assay [4], 4.47 µM (active); in [12] it was 3.16 µM (active); in assay [6], 5.01 µM (active). Further, the Potency in assay [8] is 5.01 µM (active); in assay [9] it was 3.98 µM (active); in assay [10], 2820 nM (active); in assay [11], 5.62 µM (active).
With `O=C(N[C@@H]1CCCc2c1cnn2-c1ccc(F)cc1F)c1ccccn1`, the Potency entry in assay [1], in assay [2], in [3], in [4], in assay [5] and in assay [7] was “inactive” in each case. Also, the Potency entry in assay [8], in assay [10] and in [11] was “inactive” in each case.
As to `Clc1ncoc1-c1c[nH]c2ccccc12`, the Potency entry in assay [1], in assay [2], in [3], in [4], in assay [12] and in assay [6] was “inactive” throughout. The Potency result in assay [7], in assay [8], in [9], in assay [10] and in [11] was “inactive” in each case.
As to `C#CC(=O)N(c1ccc(OC)cc1OC)C(C(=O)NCC(=O)OCC)c1cccs1` (stereo not drawn), the Potency in assay [1] is 5.01 µM (active); in assay [2], 1.78 µM (active); in assay [3] it was 22.4 µM (active); in assay [4], 1.41 µM (active); in assay [6], 15.8 µM (active); in assay [8], 1.58 µM (active). The Potency in [9] is 3.16 µM (active); in [10] it was 398 nM (active); in assay [11] it was 6.31 µM (active).
Regarding `CC(C)C[C@@H]1NC(=O)[C@@H](Cc2ccccc2)NC(=O)C(CCCCCC(=O)C2CO2)NC(=O)[C@@H]2CCCCN2C1=O` (stereo partly drawn), the Potency entry in assay [1], in assay [2], in assay [5], in assay [12] and in assay [11] was “inactive” throughout. In addition, the Potency in assay [3] is 0.708 µM (active); in assay [4], 2.24 µM (active).
